# Fluor 339 460 = intrinsic fluorescence of library compounds, ex339/em460 – biochemical, MLSMR library, data from DPM-DC assay, artefact control, profiling panel; fluorescence fold increase at 10 µM; actives 5.5% (n = 65,000); compound autofluorescence, ex339/em460 nm, NADH buffer; stronger effect = higher value; 1 = no-compound wells, NADH background;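 active = at 10 µM, mean starting fluorescence two-fold or more over control wells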;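 also: signal is the first read of a kinetic run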
# DPM-DC inhibit = inhibitors of Streptococcus pneumoniae diphosphomevalonate decarboxylase. purified DPM-DC, PK/LDH coupled NADH fluorescence. actives 0.49% (n = 65,000). calls only at 10 µM;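 active = the 320 compounds with the highest percent inhibition in the single-dose primary screen, excluding strongly autofluorescent ones, cut at about 32% in these data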;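 also: kinetic rate of NADH fluorescence loss reporting ADP formed by the decarboxylase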
# Spn PMK inh = inhibitors of Streptococcus pneumoniae phosphomevalonate kinase; actives 0.49% (n = 65,000); inhibition, % at 10 µM; AID 539; purified PMK, PK/LDH-coupled NADH absorbance 340 nm;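 active = top-ranked compounds by inhibition in the single 10 µM screen, taking a fixed number of the strongest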;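 also: 0% = full reaction with DMSO carrier and 100% = background rate without enzyme reaction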
# MK inhibit = blocks S. pneumoniae mevalonate kinase. actives 0.48% (n = 65,000). purified MK, PK/LDH-coupled NADH absorbance 340 nm. inhibition, % at 10 µM;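 active = ranked among the strongest by inhibition in the single 10 µM screen, a fixed top-ranked set picked for dose follow-up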
# NADH coupling = blocks coupling enzymes of NAD/NADH assays | IC50, µM (top dose mostly 10 µM), for inactives: top-dose inhibition | coupled PK/LDH NADH assays, four targets | actives 0.02% (n = 65,000);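 active = single-dose screening hits from any of four coupled enzyme assays that gave an IC50 when retested across doses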;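 also: the DPM-DC format reads NADH fluorescence rather than 340 nm absorbance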
# Numbers without * were called inactive; i = inactive; / = no result shown; + = active, no number. This is a sample that favours compounds with a hit; in the whole collection about 6.6% have one here.
SMILES,Fluor 339 460,DPM-DC inhibit,Spn PMK inh,MK inhibit,NADH coupling
CN(C(=O)c1ccccn1)c1nnc(-c2ccncc2)s1,2.26*,/,9.0,11.0,4.0%
CCCCn1c(NC(=O)CC)c(C#N)c2nc3ccccc3nc21,2.96*,/,19.0,9.0,7.0%
CCOC(=O)c1c(C)oc2ccc(O)c(CN(C)C)c12,1,i,11.0,1.0,3.0%
c1ccc(NCc2nc(-c3ccccc3)no2)cc1,1.07,i,0.0,1.0,0.0%
CCOC(=O)c1sc2nc(-c3ccco3)c3c(c2c1N)CC(C)(C)OC3,1.97,i,0.0,9.0,11.0%
CCC(C)c1ccc(O)c(NC(=O)c2ncn[nH]2)c1 (stereo unspecified),1.09,i,15.0,13.0,13.0%
COC(=O)NCc1cc2cc(Cl)ccc2[nH]1,1.1,i,9.0,10.0,6.0%
O=C(CN(C(=O)c1cc2c(s1)CCC2)C1CCCC1)NCc1cccs1,1.05,i,8.0,3.0,6.0%
CCOC(=O)Nc1oc2ccccc2c(=O)c1CN1CCOCC1,2.23*,i,5.0,6.0,8.0%
CCCCn1c(=O)[nH]c(=O)c2c1nc(-c1ccc(C#N)cc1)n2C1CCCC1,5.17*,/,17.0,0.0,9.0%
CCn1c2ccccc2c2cc(C3C(C#N)=C(C)NC(C)=C3C#N)ccc21,4.75*,/,7.0,5.0,6.0%
Cc1ccc2[nH]c(C(=O)O)c(NC(=O)CN3CCN(c4cccc(C)c4C)CC3)c2c1,1.12,i,9.0,10.0,9.0%
COC(=O)c1cc(-c2ccccc2)sc1NC(=O)c1cc(C)on1,2.46*,/,4.0,12.0,4.0%
N#Cc1c(N)nc2c(c1-c1ccc3c(c1)OCO3)CCCCCC2,1.28,i,0.0,2.0,2.0%
CNC(=O)C1C2C=CC3(O2)C1C(=O)N(C1CC1)C3C(=O)NCc1ccc(OC)cc1 (stereo unspecified),1.01,i,0.0,12.0,4.0%
CCOC(=O)c1nn(-c2ccc3c(c2)OCO3)cc1O,2.11*,/,15.0,0.0,8.0%
Cc1cccc(C)c1NS(=O)(=O)c1ccc(F)cc1,1.12,i,10.0,9.0,6.0%
Cc1ccc2nc(NC(=O)c3ccc(Cl)s3)sc2c1,2.07*,/,5.0,1.0,3.0%
COc1ccc(N(CC(=O)NC2CCCC2)C(=O)c2ccc(N3CCCCC3)nc2)cc1,1.1,i,7.0,3.0,4.0%
CC(C)Cc1cc(C(=O)O)n[nH]1,2.01*,i,10.0,10.0,16.0%
C=CCn1c(-c2cccs2)nc2nc3ccccc3nc21,1.39,/,13.0,0.0,1.0%
Cc1nn(-c2ccccc2)c2sc(C(=O)OC3CCOC3=O)cc12 (stereo unspecified),4.95*,/,13.0,6.0,10.0%
NC(=O)c1nsc(C(=O)N(CC(=O)NCc2ccc3c(c2)OCO3)C2CCCC2)c1N,2.15*,i,/,8.0,9.0%
CCc1cc(=O)oc2cc(OCC(=O)O)c(Cl)cc12,2.36*,i,4.0,6.0,12.0%
CCOc1ccc(N(CC(=O)Nc2ccc(F)c(F)c2)S(=O)(=O)c2c(C)noc2C)cc1,0.99,+,12.0,7.0,6.0%
SMILES,Fluor 339 460,DPM-DC inhibit,Spn PMK inh,MK inhibit,NADH coupling
O=C1NC(c2ccc3c(c2)OCO3)Oc2ccccc21 (stereo unspecified),1.26,i,0.0,12.0,4.0%
COc1ccc2c(c1)cc1n2CCN2CCCN=C12,2.1*,i,10.0,11.0,12.0%
Cc1nn2c(N3CCN(C(=O)c4ccco4)CC3)cc(C(C)(C)C)nc2c1-c1ccccc1,2.64*,i,0.0,0.0,0.0%
Cc1ccc(NC(=O)CSc2nnc(Cn3c(=O)sc4ccccc43)n2C)cc1Cl,1.05,i,29.0*,4.0,11.0%
Cc1c(C(=O)Nc2ccccc2N2CCOCC2)sc2nc3n(c(=O)c12)CCC3,1.07,i,0.0,10.0,3.0%
CC1CCN(C(c2cc3cc4c(cc3[nH]c2=O)OCO4)c2nnnn2CC2CCCO2)CC1 (stereo unspecified),3.75*,/,12.0,11.0,12.0%
Cc1ccccc1-n1c(=O)cc(NCc2ccc3c(c2)OCO3)[nH]c1=O,1.09,i,6.0,3.0,3.0%
Cc1cccc2cc(C#N)c(NCCNC(=O)NC3CCCCC3)nc12,2.07*,i,12.0,6.0,6.0%
OC1(c2ccc(F)cc2)CCN(Cc2nnnn2Cc2cccs2)CC1,1.1,i,14.0,2.0,5.0%
Cc1ccc(OCC(=O)N2CCN(C(=O)CCC3CCCC3)CC2)cc1,1,i,9.0,6.0,10.0%
